# Screening data (PubChem BioAssay)
# D1 antag: antagonists of human D1 dopamine receptor. P21728. HEK293 TREx D1 cells, calcium flux, dopamine EC80; active compounds read low. activity change, negative = inhibition, % at 10 µM. 360,000 tested, 3.2% active. AID 504652; in the data active means activity change below about -30%; further: on the % scale 0 is the no-effect control and ±100 the full control effect
# Target sequence (P21728 whole entry, looked up): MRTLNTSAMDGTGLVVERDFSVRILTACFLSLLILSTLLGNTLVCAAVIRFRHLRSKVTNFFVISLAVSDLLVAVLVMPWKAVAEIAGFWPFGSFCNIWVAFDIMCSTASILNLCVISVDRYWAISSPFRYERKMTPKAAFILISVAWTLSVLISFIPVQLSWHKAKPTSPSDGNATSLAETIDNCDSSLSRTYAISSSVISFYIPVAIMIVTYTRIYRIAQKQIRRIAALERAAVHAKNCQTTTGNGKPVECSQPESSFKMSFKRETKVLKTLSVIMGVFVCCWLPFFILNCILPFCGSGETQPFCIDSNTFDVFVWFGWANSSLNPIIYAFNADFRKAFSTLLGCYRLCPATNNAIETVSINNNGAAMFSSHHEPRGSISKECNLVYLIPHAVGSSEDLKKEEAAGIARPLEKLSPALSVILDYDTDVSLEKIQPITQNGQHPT
#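 After overnight tetracycline induction at 30 C, force-coupled D1 HEK293 cells took up a no-wash calcium dye at room temperature. Compounds were added and monitored 180 s, and the response to EC80 dopamine was then recorded.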
# D3 antag: D3 dopamine receptor (human) antagonism; D3R cells, DiscoveRx beta-arrestin luminescence, antagonist mode; active compounds read low; max response, negative = inhibition, %; 360,000 tested, 2.5% active; P35462; in the data active means max response below about -50%; inconclusive means no clear call, values can overlap the other calls; further: on the % scale 0 is the no-effect control and ±100 the full control effect
#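 Cells expressing the human receptor were seeded at 1500 cells/well, incubated overnight at 37 degrees C in 5% CO2, then exposed to library compounds with dopamine controls for 90 minutes at 37 degrees C before luminescent detection.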
# D1 potentiator: potentiators of human D1 dopamine receptor. P21728. potentiation, % at 10 µM. AID 504651. 360,000 tested, 0.036% active. HEK293 TREx D1 cells, calcium flux, dopamine EC20 potentiation; in the data active means potentiation above about 30%; further: 0% is about no effect
# D1 agonist: human D1 receptor agonism; activation, % at 2 µM; AID 504660; HEK293 T-REx D1 cells, calcium flux, agonist mode; P21728; 360,000 tested, 1% active; in the data active means activation above about 30%; further: 0% is about no effect
#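 Inducible HEK293 T-REx D1 cells, force-coupled to calcium signalling, were plated at 4000 cells/well with tetracycline and held overnight at 30 C. After no-wash calcium dye loading, compound-evoked calcium rise over 180 s flagged agonists.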
# D3 ag: D3 dopamine receptor (human) agonism; 410,000 tested, 0.58% active; P35462; max activation, %; D3R DiscoveRx beta-arrestin cells, luminescence, 90 min; AID 652048; in the data active means max activation above about 30%; further: 0% is about no effect
#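 Cells at 1500/well, incubated overnight, then treated with pinned compounds (dopamine as control) for 90 min at 37 degrees C. DiscoveRx reagent added for 30 - 60 minutes at room temperature; luminescence read.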
# An asterisk follows results filed as active; ? = inconclusive; · = no result given; ! = not confirmed by another sample. A selection: hits, their analogues and other compounds. The true share with any hit is near 6%.
SMILES,D1 antag,D3 antag,D1 potentiator,D1 agonist,D3 ag
Cc1ccc[n+](CC(=O)Nc2c(Cl)cc(Cl)cc2Cl)c1,19.5,-17.0,-3.2,0.7,-2.9
CC(C(=O)NCC1CCCCC1)N1CCc2ccccc2C1 (configuration not stated),10.8,-77.5*,-3.5,0.6,-11.3
O=C(NCCN1CCC(n2c(=O)[nH]c3ccccc32)CC1)c1cccc(Cl)c1,·,-98.2*,·,·,-12.4
CCOc1ccc(CCNC(=O)CCc2c(C)nc3c(c(C)nn3-c3ccccc3)c2C)cc1OCC,-14.0,·,-4.6,8.2,1.2
Cc1cccc(C)c1NC(=O)CSc1nnc(-c2cnccn2)n1C,-50.8*,-1.9,-4.2,1.2,0.7
CCOc1ccc(C(=O)Nc2cccc(-c3nc4cc(Cl)cc(Cl)c4o3)c2)cc1,6.3,·,-2.3,-0.5,4.4
CCN1CCc2c(sc(NC(=O)c3ccc(S(=O)(=O)N(CCOC)CCOC)cc3)c2C(N)=O)C1,-6.6,·,0.8,-1.2,-8.3
Clc1ccccc1OCCN1CCC(Cc2ccccc2)CC1,-42.2*,-89.9*,-13.4,29.8,-7.0
CC1CC(C)CN(CCCOc2ccccc2[N+](=O)[O-])C1 (configuration not stated),-3.4,?,-2.9,7.4,-7.4
Cn1cc(SCC(=O)Nc2ccc3c(c2)OCO3)c2ccccc21,-34.6*,-11.8,·,9.9,-7.9
Cc1ccn(-c2n[nH]c(C)c2[N+](=O)[O-])n1,4.2,6.0,20.4,8.4,-6.0
COc1ccc(N2CCN(C(=O)CSc3nc(-c4ccc(C(C)C)cc4)no3)CC2)cc1,-5.2,·,0.4,2.4,-24.6
COc1cc(CSc2nnnn2-c2ccc(C)cc2)cc(OC)c1OC,-7.0,18.6,-0.3,38.8*,13.3
Cc1nc2ncnn2c(C)c1CCC(=O)NCc1ccccc1Cl,-10.2,·,-0.8,0.8,-4.3
O=C(NCCCN1CCN(c2ccccc2)CC1)c1nnc(Cc2ccc(F)cc2)o1,-9.2,·,-3.1,-0.3,13.7
O=C(NCc1ccc(F)cc1)C1CCCN(C(=O)Nc2ccc(F)cc2)C1 (configuration not stated),-85.9*,4.0,-2.2,3.0,-6.0
O=C1C=CC(=O)N1CCCCCCN1C(=O)C=CC1=O,-7.2,-72.2*,-15.8,3.9,-13.8
Cc1ccc(C)c(NC(=O)CCC(=O)NNC(=O)COc2cc(C)ccc2C)c1,-38.2*,6.4,-6.7,0.5,0.7
CCN1CCCC1CNC(=O)c1cc([N+](=O)[O-])c(N(C)C)cc1OC (configuration not stated),-14.6,-103.0*,-10.7,-3.4,-27.7
CCOc1ccccc1N/C(=C(/C(Cl)=C(Cl)Cl)[N+](=O)[O-])n1cncn1,-38.7*,?,-10.8,1.1,-6.9
N#Cc1c(NC(=O)CN2C(=O)c3ccccc3C2=O)oc(-c2ccccc2)c1-c1ccccc1,·,?,·,·,-17.2
CC(=O)c1ccc(-n2c(-c3cc(-c4ccco4)[nH]n3)n[nH]c2=S)cc1,-2.3,-84.0*,-2.2,-0.5,-9.8
Cc1ccc(CSC(Nc2ccc(F)cc2)=C(C#N)C#N)cc1,-35.7*,?,-11.7,25.5,-1.3
C=CCOC(=O)C1=C[C@@H](c2coc3ccccc3c2=O)C[C@@H](OCc2ccc(CO)cc2)O1,-48.7*,4.7,-0.9,-2.1,1.7
COc1cc(C2C(C#N)=C(N)Oc3cc(N(C)C)ccc32)cc2c1OCO2 (configuration not stated),10.2,-17.9,-1.4,45.3*,-12.9
CC1=C(C(=O)Nc2cccnc2)C(c2ccccc2)n2nc(SCc3ccccc3Cl)nc2N1 (configuration not stated),-6.1,·,0.8,-0.2,-9.3
CCn1c(SCCN2CCCCC2)nnc1-c1ccc(S(=O)(=O)N2CCOCC2)cc1,-16.7,-74.0*,-1.3,2.5,-8.2
O=C(Cn1cc2c(n1)CCCC2)Nc1cc(C(F)(F)F)ccc1Cl,-1.8,·,-1.1,7.5,-2.1
O=C1CCc2cc(S(=O)(=O)N3CCCC3C(=O)NC3CCCCCCC3)ccc2N1 (configuration not stated),2.0,-15.9,-2.6,8.3,-0.7
O=S(=O)(c1ccc(Oc2ccc(Br)cc2)cc1)N1CCOCC1,-32.5*,0.0,-6.0,14.7,-14.5
